Laboratory results taken from PubChem BioAssay (NCI).
About 83,000 compounds went through this panel and 20% of them were active in at least one assay; those are over-represented in the sample as a whole.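 A percent growth of 40 corresponds to 60% growth inhibition; 0 means no net growth; -100 means all cells died. Active threshold: below 10.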 Values without a mark were called inactive. Calls of active or inactive are those of the source.

Tests used:
Experiment in all cases: NCI-60 one-dose screen, 48 h (100 = growth as untreated, 0 = no growth, -100 = all killed)
Conditions in all cases: 10 µM unless noted
HCT-15 colon = tested on: HCT-15 colon
HT29 colon = tested on: HT29 colon
SNB-75 CNS = tested on: SNB-75 CNS
SNB-19 CNS = tested on: SNB-19 CNS
U251 CNS = tested on: U251 CNS
PC-3 prostate = tested on: PC-3 prostate
SK-MEL-5 melanoma = tested on: SK-MEL-5 melanoma
UACC-62 melanoma = tested on: UACC-62 melanoma
LOX IMVI melanoma = tested on: LOX IMVI melanoma
SK-MEL-28 melanoma = tested on: SK-MEL-28 melanoma
SK-MEL-2 melanoma = tested on: SK-MEL-2 melanoma
EKVX NSCLC = tested on: EKVX NSCLC
SN12C renal = tested on: SN12C renal
UO-31 renal = tested on: UO-31 renal
TK-10 renal = tested on: TK-10 renal
ACHN renal = tested on: ACHN renal
A498 renal = tested on: A498 renal
CCRF-CEM leukemia = tested on: CCRF-CEM leukemia
MOLT-4 leukemia = tested on: MOLT-4 leukemia
CAKI-1 renal = tested on: CAKI-1 renal

| SMILES | growth (HCT-15 colon) | growth (HT29 colon) | growth (SNB-75 CNS) | growth (SNB-19 CNS) | growth (U251 CNS) | growth (PC-3 prostate) | growth (SK-MEL-5 melanoma) | growth (UACC-62 melanoma) | growth (LOX IMVI melanoma) | growth (SK-MEL-28 melanoma) | growth (SK-MEL-2 melanoma) | growth (EKVX NSCLC) | growth (SN12C renal) | growth (UO-31 renal) | growth (TK-10 renal) | growth (ACHN renal) | growth (A498 renal) | growth (CCRF-CEM leukemia) | growth (MOLT-4 leukemia) | growth (CAKI-1 renal) |
| --- | --- | --- | --- | --- | --- | --- | --- | --- | --- | --- | --- | --- | --- | --- | --- | --- | --- | --- | --- | --- |
| O=C(Nc1nc(Cl)nc(Nc2ccc(N3CCOCC3=O)cc2)n1)c1ccc(Cl)s1 | 94.2% | 94.3% | 103% | 88.2% | 85.4% | 85.4% | 91.3% | 87% | 62.1% | 96% | 84% | 102% | 92.1% | 91.5% | 120% | 95.7% | 85.7% | 80.9% | 85.2% | – |
| Clc1cccc(C2Cc3cnccc3-c3[nH]c4ccncc4c32)c1 (stereo not given) | 25.2% | 40.9% | 73.6% | 53.9% | 36.9% | 21.1% | -60.2% (active) | 36.5% | 39.7% | 62.7% | 61% | 42.9% | 56.4% | 39.1% | 53.3% | 42.1% | – | – | 9.28% (active) | – |
| O=C1c2cccnc2C(=O)c2c1c(C(=O)OCCc1ccccn1)c1ccccn21 | -75.9% (active) | -75% (active) | -85.3% (active) | -38.7% (active) | -82.5% (active) | -3.59% (active) | -94.2% (active) | -55.6% (active) | -50% (active) | -33.3% (active) | -35.4% (active) | 25.4% | -33.4% (active) | -48.7% (active) | -43.9% (active) | -48.5% (active) | -57% (active) | -14.1% (active) | -0.142% (active) | – |
| COc1cc2c(cc1-c1c(C)noc1C)ncc1nc(CN3CCOCC3)n([C@H](C)COC(F)F)c12 | 23% | 12.1% | 3.11% (active) | 45.1% | 61.3% | 32.3% | 19.8% | 17.4% | 12.1% | 59.3% | 36.7% | 49.6% | 56.7% | 14.1% | 2.77% (active) | 36.1% | -7% (active) | 44% | 59.5% | – |
| O=C(NCCNC(c1ccccc1)C(NCCNC(=O)c1ccccc1)c1ccccc1)c1ccccc1 (stereo not given) | 18.8% | 36.7% | 117% | 88% | 74.7% | 70.4% | 95.7% | 85.2% | 75.6% | 103% | 45.9% | 123% | 97.7% | 80.3% | 97.5% | 7.15% (active) | 112% | 97.1% | 72.2% | – |
| Cc1ccc(OCCOCCOCCOCCOCCOc2ccc(C)n(O)c2=S)c(=S)n1O | 29% | 25.7% | 24.8% | 16.7% | 12.3% | 33.3% | -32.3% (active) | -13.9% (active) | 3.58% (active) | 33.2% | 15.7% | 13.1% | 8.41% (active) | -26.1% (active) | 30.2% | 8.16% (active) | 20.4% | 1.49% (active) | 2.29% (active) | – |
| CC1=Nc2cnc(Nc3ccc(N4CCCCC4)cc3)nc2Nc2ccccc21 | 62.6% | 62.5% | 86.7% | 94.9% | 83.8% | 19.6% | 41.6% | 55.2% | 75.8% | 84.7% | 86% | 68.8% | 69.7% | 49.7% | – | 68.1% | 55.8% | 31.5% | 26.7% | 79.3% |
| c1ccc(-c2c(-c3ccccc3)[n+](Cc3ccc4ccccc4c3)cn2Cc2ccc3ccccc3c2)cc1 | -93.3% (active) | -89.9% (active) | -67.6% (active) | -66.4% (active) | -90% (active) | -91.8% (active) | -100% (active) | -73.2% (active) | -99.5% (active) | -91.5% (active) | -79.4% (active) | -46.7% (active) | -76% (active) | -22.4% (active) | -81.2% (active) | -100% (active) | – | -66% (active) | -67.7% (active) | -9.42% (active) |
